About 79,000 compounds went through this panel and 15% of them were active in at least one assay; those are over-represented in the sample as a whole. No stated cut-off is given here; in the data, active means growth inhibition above about 70%; inactive means the rest.
Key:
[1] = NCI Yeast Anticancer Drug Screen. Data for the rad50 strain (AID 155);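 further: 0% = growth of vehicle-only cultures of the same strain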; settings: S. cerevisiae rad50 strain growth inhibition; at 50.0 µM; hits give high values
In short: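 A DNA repair-deficient yeast mutant serves as the test organism; compound-induced growth inhibition is calculated against vehicle-treated cells.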

[2] = NCI Yeast Anticancer Drug Screen. Data for the mec2-1 strain (AID 157); settings: S. cerevisiae mec2-1 strain, at 50.0 µM, hits give high values
In short: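 Vehicle-treated cultures served as reference for growth inhibition of compound-exposed mec2-1 yeast.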

[3] = NCI Yeast Anticancer Drug Screen. Data for the sgs1 mgt1 strain (AID 161);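 further: 0% = growth of cultures given vehicle only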; settings: S. cerevisiae sgs1 mgt1 strain, at 50.0 µM, hits give high values
In short: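 Mutant yeast exposed to compound; growth scored against vehicle-only wells.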

[4] = NCI Yeast Anticancer Drug Screen. Data for the cln2 rad14 strain (AID 165);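 further: 0% = growth equal to vehicle treated cultures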; settings: S. cerevisiae cln2 rad14 strain, at 50.0 µM, hits give high values
In short: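 Each compound was tested on cln2 rad14 yeast. Inhibition of growth was calculated against vehicle-exposed controls.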

[5] = NCI Yeast Anticancer Drug Screen. Data for the bub3 strain (AID 167); settings: S. cerevisiae bub3 mutant strain, at 50.0 µM, hits give high values
In short: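 Inhibition values come from growth of compound-treated mutant yeast normalised to vehicle-treated controls.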

[6] = NCI Yeast Anticancer Drug Screen. Data for the mlh1 rad18 strain (AID 175); settings: S. cerevisiae mlh1 rad18 strain growth inhibition; at 50.0 µM; hits give high values
In short: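 Vehicle-treated cultures served as the reference for growth inhibition in a yeast strain carrying DNA damage repair alterations exposed to each compound.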

Measured: growth inhibition

COC(=O)/C(=N\O)C(C(=O)C=C(C)C)C(=O)C(=O)Nc1ccccc1C (stereo unspecified)
inactive: [1] -5.8% | [2] -21.6% | [3] -8.35% | [4] 7.4% | [5] -14.1% | [6] -18.1%

CC(C)(C)NC(=O)c1cccc(C(N)=O)n1
inactive: [1] -10.4% | [2] -16.1% | [3] -11.8% | [4] -21.6% | [5] -4.25% | [6] -0.6%

O=C(Cc1ccccc1)Nc1cccc2ccccc12
inactive: [1] 6.15% | [2] 1.7% | [3] 0.8% | [4] 1% | [5] 22.9% | [6] 0.9%

C[n+]1cccc(C(=O)O)c1-c1ccccc1
inactive: [1] 20.4% | [2] 5.9% | [3] 5.85% | [4] -39.5% | [5] 4.55% | [6] 10.3%

CCN(CC)CCO/N=C1\CC(c2ccc(OC)c(OC)c2)Oc2ccccc21 (stereo unspecified)
inactive: [1] 3.8% | [2] 13.7% | [3] 2.65% | [4] 26.6% | [5] -9.85% | [6] 9.8%

Cc1cc(NS(=O)(=O)c2ccc(NC(=O)c3ccc(Cl)c4c(Nc5ccc(S(N)(=O)=O)cc5)c5ccccc5nc34)cc2)no1
inactive: [1] 34% | [2] 36.8% | [3] 33.5% | [4] 46.2% | [5] 31.4% | [6] 68.1%

CC(=O)C(C(=O)C(=O)Nc1cc(Cl)c(Cl)cc1Cl)c1csc(N)n1 (stereo unspecified)
inactive: [1] -14.7% | [2] -9.2% | [3] -1.85% | [4] 7% | [5] -2.5% | [6] -10.6%

COc1ccc(-c2cc(C(O)C3CCCCN3)c3ccccc3n2)cc1 (stereo unspecified)
inactive: [1] 4.15% | [2] -42% | [3] -20.9% | [4] 11.7% | [5] -31.1% | [6] -10.1%

CCOC(=N)c1ccc(C(=N)OCC)cc1
inactive: [1] -11.2% | [2] -29.4% | [3] -29.4% | [4] -20.8% | [5] -32.5% | [6] -41.7%

COC(=O)c1oc([N+](=O)[O-])c(-c2ccccc2)c1-c1ccccc1
inactive: [1] 6.95% | [2] 12.5% | [3] 29.3% | [4] -11.5% | [5] 6.85% | [6] 24.1%

CCCC1(c2ccccc2)CNC(=O)NC1
inactive: [1] -3.8% | [2] 19.5% | [3] 1.8% | [4] -9% | [5] 3.25% | [6] -2.95%

CSc1nc(=S)c2[nH]c(=S)[nH]c2[nH]1
inactive: [1] -1.2% | [2] 11.4% | [3] -6.5% | [4] -35.9% | [5] 21.5% | [6] 4.05%

O=C1CSC(=S)N1N1C(=O)CSC1=S
inactive: [1] -24.8% | [2] -7.8% | [3] -21.5% | [4] -12.3% | [5] 5.55% | [6] -12.4%

CN(C=O)c1ccccc1
inactive: [1] 3.6% | [2] 1.8% | [3] 6.15% | [4] 11.7% | [5] 2.05% | [6] 3.05%

CC(C)/C=C(/CC(C)C)C(CCC(=O)Nc1ccccc1)C(=O)Nc1ccccc1 (stereo unspecified)
inactive: [1] 7.9% | [2] 27.7% | [3] 4.1% | [4] 10% | [5] 1.8% | [6] 35.2%

N=C1N=Nc2nc(C(C(=O)c3cccc([N+](=O)[O-])c3Cl)c3nc4n(c3O)C(=N)N=N4)c(O)n21 (stereo unspecified)
inactive: [1] -2.65% | [2] 0.7% | [3] 13.8% | [4] -23.5% | [5] -0.15% | [6] 2.8%

CCOC(=O)CCC(NC(=O)N1CCN(c2c(C)nc(C)[nH]c2=O)CC1)C(=O)OCC (stereo unspecified)
inactive: [1] 11.6% | [2] -0.1% | [3] 10.6% | [4] -4.7% | [5] 12.7% | [6] 18.6%

CN(C)c1ccccc1C(=O)N/N=C\c1ccc(O)c(O)c1
inactive: [1] 17.6% | [2] 14.2% | [3] 19.5% | [4] 5.75% | [5] 12.4% | [6] 22.2%

CCC1CCCC1=O (stereo unspecified)
inactive: [1] -8.75% | [2] -10.1% | [3] -9.9% | [4] 8.6% | [5] 10.4% | [6] -8.55%

Nc1nc(N)nc(-c2cc(Br)ccc2N)n1
inactive: [1] 51.6% | [2] -0.3% | [3] 12.4% | [4] 19.1% | [5] 30.4% | [6] 7.5%

COC(=O)C1CCC(=O)N1C(c1ccc(OC)cc1)c1ccc(OC)cc1 (stereo unspecified)
inactive: [1] -26.6% | [2] 25.6% | [3] 13.4% | [4] 12.6% | [5] 8.3% | [6] 6.7%

CCn1c(O)c(C=Nc2ccccc2)s/c1=N/Nc1nc(C)cs1
inactive: [1] -45.3% | [2] -55.2% | [3] -25% | [4] -14.1% | [5] -26.7% | [6] -27.5%

S=c1ccc2ccccc2[nH]1
inactive: [1] -16.9% | [2] -8.15% | [3] -0.75% | [4] -13% | [5] -16.1% | [6] -13.8%

CC1(C)Cc2ccccc2C(C)(Cl)C(=O)N1 (stereo unspecified)
inactive: [1] -10.8% | [2] 0.3% | [3] 6.4% | [4] 17.9% | [5] -26.9% | [6] 17.8%

C/C(NN(C)C)=C(\C#N)C(=O)/C=C/c1cccs1
inactive: [1] 25.2% | [2] 1.75% | [3] 38.5% | [4] 25.9% | [5] 18.1% | [6] 18.8%

CCN(CC)CCCNc1ccnc2ccc(Cl)cc12
inactive: [1] -9.9% | [2] -15.6% | [3] 5.45% | [4] -17.9% | [5] 13.9% | [6] 2.55%

Cc1ccc2c(c1)[nH]c1ccccc12
inactive: [1] 15.3% | [2] 13.7% | [3] 26.2% | [4] -14.2% | [5] 22.6% | [6] 23.9%

Nc1c(Br)c(Br)cc2c1-c1ccc(Br)cc1C2
inactive: [1] 8.2% | [2] 3.75% | [3] -2.65% | [4] 8.75% | [5] 7.9% | [6] -4.7%

Cc1ccc(S(=O)OC2C3CC4CC(C3)CC2C4)cc1 (stereo unspecified)
inactive: [1] 6.65% | [2] 10.3% | [3] 0.2% | [4] 30.8% | [5] 1.25% | [6] 0.75%

C/C(=N\NC(=S)N1CCC(C2CCN(C(=S)N/N=C(\C)c3ccccn3)CC2)CC1)c1ccccn1
inactive: [1] 32.4% | [2] 15.5% | [3] 60.1% | [4] 45.2% | [5] 63.9% | [6] -27.4%

O=[N+]([O-])c1cccc2ccc(N/N=C/c3ccccc3O)nc12
inactive: [1] 18.8% | [2] -4.05% | [3] 42.2% | [4] 1.85% | [5] 7.25% | [6] 19.8%

O/N=C(/CC(O)(c1ccccc1)c1ccccc1)c1ccccc1
inactive: [1] 22.6% | [2] -6.8% | [3] 7.8% | [4] -15.4% | [5] -17.9% | [6] 27.4%

CC(C)N1COC(c2ccccc2)C1 (stereo unspecified)
inactive: [1] 6.05% | [2] 0.35% | [3] -19.1% | [4] -17.9% | [5] -24.9% | [6] -26.1%

Nc1ccccc1SC(CC(=O)c1ccccc1)c1cccc([N+](=O)[O-])c1 (stereo unspecified)
inactive: [1] -31.1% | [2] -26.1% | [3] 0.55% | [4] -29.6% | [5] -17.9% | [6] -13.5%

CCOP(=O)(OCC)/C(C#N)=C/c1c(C)[nH]c2ccccc12
inactive: [1] 0.5% | [2] -10.8% | [3] 18.6% | [4] 13.4% | [5] -7.45% | [6] 25.7%

C[n+]1c(C2(O)CCCCCCCCCCC2)sc2ccccc21
inactive: [1] 3.8% | [2] 10.1% | [3] 1.5% | [4] -11.3% | [5] 1.4% | [6] 34.4%

— PubChem BioAssay (NCI)
